# Measurements as given in PubChem BioAssay AID2284355 (EPA ToxCast).
# Records with an inconclusive call do not appear. Active and inactive are the calls of the source. How the source made its calls: active means hit-call score of the fitted dose curve at least 0.9, where 1 is the maximum; inconclusive means response in the unintended direction; inactive means score below 0.9.
# Tested on: rainbow trout Retinoid X Receptor beta (RXRb)
# Test: ATG_rtRXRb_EcoTox2: Attagene TRANS-FACTORIAL EcoTox-2 HepG2 Assay for rainbow trout Retinoid X Receptor beta (RXRb)
# Experimental: ATG_EcoTox2 is a cell-based, multiplexed assay created by modifying the existing Attagene TRANS-FACTORIAL system to include a panel of nuclear receptors from some or all the following species: human (Homo sapiens), african clawed frog (Xenopus laevis), rainbow trout (Oncorhynchus mykiss), japanese medaka (Oryzias latipes), and zebrafish (Danio rerio). The ECOTOX2-FACTORIAL format uses HepG2, a human liver cell line, with measurements taken at 24 hours after chemical dosing in a 24-well plate. ATG_rtRXRb_EcoTox2 is one of 29 assay components calculated in the ATG_EcoTox2 assay. It is designed to make measurements of mRNA induction, a form of inducible reporter, as detected with fluorescence intensity signals by Reverse transcription polymerase chain reaction (RT-PCR) and Capillary electrophoresis technology.The assay endpoint ATG_rtRXRb_EcoTox2 was analyzed in the positive analysis fitting direction relative to DMSO as the negative control and baseline of activity. Using a type of inducible reporter, measures of mRNA for gain-of-signal activity can be used to understand the reporter gene at the transcription factor-level as they relate to the gene RXRb. Furthermore, this assay endpoint can be referred to as a primary readout, because this assay has produced multiple assay endpoints where this one serves a reporter gene function. […]
row,SMILES,AC50
1,[Cl][Sn]([c]1ccccc1)([c]1ccccc1)[c]1ccccc1,0.119 µM (active)
